Compounds with a hit are over-represented: about 2.8% of the library has one in this group of screens.
EBV LMP1 NFkB: reduces LMP1-driven NF-kappaB luciferase signal; LMP1-induced NF-kappaB luciferase reporter cells, luminescence; inhibition, % at 12.5 µM; hit rate 0.69% among 350,000; AID 504558; in the data active = inhibition above about 41%;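 note: 0% = neutral control wells and 100% = reference inhibitor control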
HIF-2a inh: HIF-2a inhibition; 786-0 RCC cells HIF-2a reporter, luciferase luminescence, overnight; AID 624352; hit rate 0.72% among 360,000; inhibition, % at 18.8 µM;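 active = inhibition of the luminescence signal of 40% or more relative to plate controls, in a single-dose primary screen at 18.75 µM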
Shn3 3UTR inh: inhibitors of Schnurri-3 3'UTR reporter in osteoblasts; Clone20 osteoblast Shn3 3'UTR firefly luciferase, 24 h; inhibition, % at 12.5 µM; hit rate 0.52% among 360,000; AID 588674;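 active = mean inhibition of at least 75% with every replicate also reaching 75%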;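 note: 0% = median of neutral control wells and 100% = pilot-screen positive control compound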
PAX8 inh HTS: lowers PAX8-driven luciferase in RMG-I cells; hit rate 1.2% among 360,000; RMG-I TPO-luciferase reporter, SteadyGlo, 24 h; inhibition, % at 12.6 µM;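 active = mean replicate inhibition at least 60% with every replicate also reaching 60%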;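 note: luciferase light reporting Pax8 driven TPO promoter activity; plate controls were median of neutral control wells for no effect and mitoxantrone controls for full effect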
MITF TRPM1 inh: inhibitors of MITF-driven TRPM1 promoter in melanoma cells; SK-MEL-5 TRPM1 promoter luciferase, 24 h; hit rate 0.83% among 330,000; inhibition, % at 12.5 µM;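 active = mean inhibition across replicates of 60% or more, whatever share of single replicates reaches that level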
Peg3 promoter: inhibitors of Peg3 promoter. inhibition, % at 20 µM. AID 588405. hit rate 1.7% among 360,000. HeLa PEG-Prom luciferase reporter, luminescence, overnight;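 active = inhibition of at least 50% at 20 µM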
* = called active by the depositor; · = no result given.

SMILES | EBV LMP1 NFkB | HIF-2a inh | Shn3 3UTR inh | PAX8 inh HTS | MITF TRPM1 inh | Peg3 promoter
Cc1noc(C)c1NC(=O)N(C)C[C@H]1Oc2ncc(C3=CCCC3)cc2C(=O)N([C@@H](C)CO)C[C@H]1C | · | · | · | -10.8 | · | ·
C[C@@H]1CCCCO[C@@H](CN(C)Cc2ccccc2)[C@@H](C)CN([C@H](C)CO)C(=O)c2cc(NC(=O)Nc3ccc(C(F)(F)F)cc3)ccc2O1 | · | · | · | 77.3* | · | ·
NC(c1ccccc1)c1csc(NC(=O)Nc2ccc(OC(F)(F)F)cc2)n1 (centres undefined) | · | -0.5 | 12.7 | 37.8 | · | 105.1*
CC(C)C#Cc1ccc([C@@H]2[C@H]3CN(S(=O)(=O)c4ccccc4)CC(=O)N3[C@H]2CO)cc1 | · | · | · | 21.7 | · | ·
Cc1noc(C)c1S(=O)(=O)N(C)C[C@H]1OCCCC[C@@H](C)Oc2ccc(NS(=O)(=O)c3ccccc3)cc2C(=O)N([C@@H](C)CO)C[C@H]1C | · | · | · | 18.4 | · | ·
COc1ccc(C(=O)/C=C2/C(=O)Nc3ccccc32)cc1 | 12.4 | 37.2 | 34.1 | 10.5 | 0.9 | 32.3
CC(C)CC#Cc1ccc2c(c1)O[C@H](CN(C)S(C)(=O)=O)[C@@H](C)CN([C@H](C)CO)S2(=O)=O | · | · | · | -1.4 | · | ·
C/C=C/c1ccc2c(c1)O[C@@H](CN(C)C(=O)Cc1ccncc1)[C@H](C)CN([C@@H](C)CO)S2(=O)=O | · | · | · | 10.5 | · | ·
CC(NCc1ccc(-c2ccccc2)cc1)C(O)c1ccccc1 (centres undefined) | 0.6 | -8.3 | 3.6 | 20.2 | 11.9 | 74.5*
CN(C)S(=O)(=O)c1ccc(Nc2nc(C3CC3)nc3c2nnn3Cc2ccccc2Cl)cc1 | 8.1 | 27.7 | 69.5 | 66.9* | 37.0 | 39.7
Cc1cccc(OCCN2CSC(=S)N(C)C2)c1 | 25.5 | 13.1 | -2.6 | · | 21.1 | 57.5*
CCCN(CC1CC1)c1nc(C)nc(Nc2c(Cl)cc(Cl)cc2Cl)c1Cl | 78.3* | 25.0 | 21.4 | 1.3 | 10.4 | 3.8
C[C@H]1CCCCO[C@H](CN(C)Cc2ccc(C(F)(F)F)cc2)[C@@H](C)CN([C@@H](C)CO)C(=O)c2cc(NC(=O)c3ccccc3)ccc2O1 | · | · | · | 84.6* | · | ·
C[C@H](CO)N1C[C@H](C)[C@H](CN(C)Cc2ccc(C(F)(F)F)cc2)Oc2ccc(NS(=O)(=O)c3cn(C)cn3)cc2C1=O | · | · | · | -8.2 | · | ·
CCNC(=O)[C@H]1[C@H](CO)[C@H]2Cn3c(ccc(C4=CCCC4)c3=O)[C@H]2N1CC1CC1 | · | · | · | 9.5 | · | ·
CC(C)C(Cl)=NOC(=O)Nc1ccc(S(N)(=O)=O)cc1 | 0.9 | 22.6 | 95.0* | -8.2 | 15.6 | 88.5*
CCNC(=O)C[C@@H]1CC[C@H](NS(=O)(=O)c2ccc(C)cc2)[C@H](CO)O1 | · | · | · | -17.9 | · | ·
O=C(C[C@H]1C[C@@H]2c3cc(NC(=O)Nc4ccccc4)ccc3O[C@@H]2[C@H](CO)O1)NC1CCCCC1 | · | · | · | -4.2 | · | ·
CCOc1ccc(-c2c(C(=O)N/N=C/c3cccc(Br)c3)nnn2-c2nonc2N)cc1 | -5.2 | 1.9 | 13.0 | 5.1 | 2.6 | 56.3*
CCC(=O)N1C[C@@H](C)[C@@H](OC)CN(C)C(=O)c2ccc(NC(=O)CC(F)(F)F)cc2OC[C@H]1C | · | · | · | -42.4 | · | ·
N#Cc1cc2ccncc2c2ccccc12 | 14.3 | 22.4 | 9.8 | -94.9 | · | 11.4
Cc1cc(C)n(-c2nc(SCCN(C)C)c3c4c(sc3n2)COC(C)(C)C4)n1 | -15.7 | -29.5 | 5.3 | · | -0.1 | 53.9*
Cc1c(C(=O)N2CC3(CC(c4cccc(NC(=O)CC(c5ccccc5)c5ccccc5)c4)=NO3)C[C@@H]2C(N)=O)cc([N+](=O)[O-])cc1[N+](=O)[O-] (some centres undefined) | -8.2 | 7.4 | 12.4 | 64.9* | 32.5 | 21.4
O=C(Nc1nnc(-c2ccc(Cl)cc2)o1)C1CCCCC1 | -13.1 | -36.2 | -5.6 | 6.9 | -14.7 | -59.8
CCC(=O)Nc1ccc2c(c1)C(=O)N(C)[C@H]1CC[C@H](CC(=O)NCc3ccc(OC)cc3)O[C@H]1CO2 | · | · | · | 3.0 | · | ·
SMILES | EBV LMP1 NFkB | HIF-2a inh | Shn3 3UTR inh | PAX8 inh HTS | MITF TRPM1 inh | Peg3 promoter
FC(F)(F)c1nnc2c(Sc3ccccc3)nc3ccc(Cl)cc3n12 | -70.4 | 34.3 | 5.0 | 113.0* | 81.9* | 62.4*
CC(C)CC#Cc1ccc2c(c1)O[C@H](CN(C)S(=O)(=O)c1ccc(F)cc1)[C@@H](C)CN([C@@H](C)CO)S2(=O)=O | · | · | · | 101.3* | · | ·
O=C(Nc1cccc(Cl)c1)Nc1nc(-c2ccc(Cl)cc2)cs1 | 9.9 | -77.2 | 36.5 | · | 16.1 | -31.0
CCCN(CC1CC1)c1nc(N)c(C#N)c(CC#N)c1C#N | -8.8 | 21.3 | -20.7 | · | -6.8 | 7.0
C=CCN1CCN(C(=O)CCc2ccccc2)CC1 | 86.7* | 7.9 | -1.8 | 8.7 | 14.8 | -4.1
FC(F)(F)c1cccc(NC(=S)N(CCCN2CCCC2)Cc2cccn2Cc2ccc(Cl)cc2)c1 | 2.2 | -21.0 | 39.5 | 27.6 | 16.4 | 105.5*
COC(=O)C[C@@H]1CC[C@@H]2[C@@H](COc3ccc(NC(=O)Nc4cccc(C)c4)cc3C(=O)N2C)O1 | · | · | · | -9.8 | · | ·
COC(=O)[C@@]12CCCCN1[C@H](c1ccc(-c3cc(C(C)=O)cs3)cc1)[C@H]1C(=O)N(C)C(=O)[C@H]12 | -11.1 | 17.2 | 24.2 | 31.0 | 35.5 | 73.5*
O=C1NC[C@H](c2ccccc2)OC(=O)[C@@H](Cc2ccc(F)cc2)CC/C=C/C[C@H]1CC(=O)N(CCO)Cc1ccccc1 | -2.9 | 10.2 | 34.4 | 48.0 | 25.6 | 59.3*
CCc1cccc(C)c1NC(=S)NCCc1c(C)[nH]c2ccc(C)cc12 | -3.1 | 16.0 | 13.9 | 30.8 | 16.5 | 51.4*
O=C(Nc1nc(-c2ccccn2)cs1)c1ccco1 | 9.7 | -118.8 | 35.1 | -20.4 | 5.8 | -53.6
COc1ccc(CCN2CCC(Nc3nc4ccccc4n3Cc3ccc(F)cc3)CC2)cc1 | -25.0 | -14.3 | 14.3 | 73.7* | 95.8* | 82.0*
O=C(Cc1ccc(F)cc1)OCC(=O)N1CCN(S(=O)(=O)c2ccc(Cl)cc2)CC1 | -2.2 | -1.8 | 2.4 | 101.3* | -1.5 | 2.9
CC(C)CC#Cc1ccc2c(c1)O[C@@H](CN(C)S(=O)(=O)c1ccc(F)cc1)[C@H](C)CN([C@@H](C)CO)S2(=O)=O | · | · | · | 81.0* | · | ·
COc1ccc(NC(=O)N(C)C[C@H]2Oc3c(NS(=O)(=O)c4ccc(Cl)cc4)cccc3C(=O)N([C@@H](C)CO)C[C@@H]2C)cc1 | · | · | · | -5.5 | · | ·
CCOC(=O)N1CCN(C(=O)CCS(=O)(=O)c2ccc3c(c2)CC(C)N3C(=O)CC)CC1 (centres undefined) | 1.7 | 4.8 | 15.8 | -1.5 | -6.3 | 14.8
O=C(C[C@H]1CC[C@@H]2[C@H](COC[C@H](O)CN2C(=O)C2CC2)O1)NCc1ccncc1 | · | · | · | 0.0 | · | ·
Cn1c(=O)c2[nH]c(N=Nc3ccc(N)cc3N)nc2n(C)c1=O | 51.1* | 17.3 | -1.9 | -8.7 | 10.3 | 10.2
CCc1ccc(NC(=O)C2CCN(C(=O)N3CCOc4ccccc43)CC2)cc1 | -10.0 | 5.3 | 20.3 | 3.0 | · | 9.1

Screens deposited in PubChem BioAssay by several laboratories.
